The results in this text go back to PubChem BioAssay (NCI).

Test [1] in a line: NCI Yeast Anticancer Drug Screen. Data for the rad50 strain (AID 155).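 Also: 0% = growth of vehicle-only cultures of the same strain.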 Conditions: S. cerevisiae rad50 strain growth inhibition; at 50.0 µM; active compounds read high. The procedure, abridged: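 Cells are treated with compound, grown, and their growth is then scored against vehicle-only cultures of the same repair-deficient yeast strain.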
Test [2] is described as follows: NCI Yeast Anticancer Drug Screen. Data for the mec2-1 strain (AID 157). Conditions: S. cerevisiae mec2-1 strain, at 50.0 µM, active compounds read high. The procedure, abridged:
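Cells of the genetically defined mec2-1 yeast strain are incubated with test compound. Inhibition of growth is calculated against vehicle-treated controls.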

Test [3] is described as follows: NCI Yeast Anticancer Drug Screen. Data for the sgs1 mgt1 strain (AID 161).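 Also: 0% = growth of cultures given vehicle only.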 Conditions: S. cerevisiae sgs1 mgt1 strain, at 50.0 µM, active compounds read high. The procedure, abridged:
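Genetically altered yeast, compound exposure, growth inhibition relative to vehicle.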

A short description of test [4]: NCI Yeast Anticancer Drug Screen. Data for the cln2 rad14 strain (AID 165).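 Also: 0% = growth equal to vehicle treated cultures.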 As to conditions: S. cerevisiae cln2 rad14 strain, at 50.0 µM, active compounds read high. The procedure, abridged: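 The screen exposed genetically defined yeast (cln2 rad14) to test compounds and scored growth inhibition relative to vehicle-treated controls.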
Test [5] can be described thus: NCI Yeast Anticancer Drug Screen. Data for the bub3 strain (AID 167). As to conditions: S. cerevisiae bub3 mutant strain, at 50.0 µM, active compounds read high. The procedure, abridged: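 Part of a panel of yeast mutants defective in DNA damage repair or cell cycle regulation. Each strain is grown with compound, and inhibition is calculated relative to solvent-treated cultures.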

Test [6] is described as follows: NCI Yeast Anticancer Drug Screen. Data for the mlh1 rad18 strain (AID 175). As to conditions: S. cerevisiae mlh1 rad18 strain growth inhibition; at 50.0 µM; active compounds read high. Summed up:
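Compound-treated yeast growth, normalised to vehicle controls. Strain bears defined DNA repair mutations.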

The panel holds about 79,000 compounds, 15% with a hit somewhere; the sample as a whole holds those more often. Values without a mark were called inactive. The source made the active and inactive calls. Rule as the data show it: active = growth inhibition above about 70%; inactive = the rest.

In the case of `Cc1ccc(N=C(C(=O)c2ccccc2)C(Nc2ccc(C)cc2)C(=O)c2ccccc2)cc1` (stereo unspecified), the growth inhibition in test [1] is 23.8%; in test [2], 3.25%; in test [3], 17.8%; in test [4], 20.8%; in test [5] it was -3.7%; in test [6] it was 10.7%.

With `CC(=O)C1OC1c1ccccn1` (stereo unspecified), the growth inhibition in test [1] is -5.15%; in test [2] it was 3.7%; in test [3], -9.5%; in test [4], 55.8%; in test [5], 3.4%; in test [6], 3.35%.

Consider `S=c1[nH]nc(COc2cccc3cccnc23)n1-c1ccccc1`, for which the growth inhibition in test [1] was 12.5%; in test [2] it was 2.55%; in test [3] it was 2.05%; in test [4] it was 25.9%; in test [5], 13.4%; in test [6], 12.4%.

For the compound `COc1ccccc1-c1cc(=O)c2c(C)cc(C)nc2[nH]1`, the growth inhibition in test [1] was -15.8%; in test [2], -16.1%; in test [3] it was -0.6%; in test [4], -20.3%; in test [5], 6.25%; in test [6] it was 1.65%.

As for `CC1(c2cccc3ccccc23)OC(=O)c2cccc(F)c21` (stereo unspecified), the growth inhibition in test [1] is -10.9%; in test [2], -7.1%; in test [3] it was -16.1%; in test [4], 23.4%; in test [5], 7.6%; in test [6], 0.55%.

`CNC(=O)C1NCCc2cc(OC)c(OC)cc21` (stereo unspecified): the growth inhibition in test [1] is 21.9%; in test [2], -22%; in test [3], 20.7%; in test [4], 13.2%; in test [5] it was 10.4%; in test [6], 20.6%.

In the case of `CC(C)(C)c1cc(CCC(=O)Nc2ccc(Cl)cc2)[nH]c(=S)n1`, the growth inhibition was 1.85% in test [1]; -16.1% in test [2]; 0.4% in test [3]; -8.85% in test [4]; -5.85% in test [5]; -14.8% in test [6].

Consider `Cc1c(C(=O)Nc2ccccc2)nnn1-c1ccnc2cc(C(F)(F)F)ccc12`, for which the growth inhibition is -13.8% in test [1]; -6.75% in test [2]; -8.85% in test [3]; -4.05% in test [4]; -5.6% in test [5]; 2% in test [6].

In the case of `Clc1ccc(Cl)c(-c2csc(-c3cccnc3)n2)c1`, the growth inhibition was 4.95% in test [1]; -11.6% in test [2]; 12.5% in test [3]; -34.5% in test [4]; 7.6% in test [5]; 17.9% in test [6].

As for `CC(C)OC(=O)N1C(=O)C2C3CCC(O3)C2C1=O` (stereo unspecified), the growth inhibition in test [1] is 9.2%; in test [2], 8.25%; in test [3], 15.2%; in test [4] it was 10.4%; in test [5] it was 9.65%; in test [6], 16.1%.

Regarding `C=C1C(=O)OC2CC3(C)C=CC(=O)C(=C)C3CC12` (stereo unspecified), the growth inhibition in test [1] was 6.75%; in test [2], 20.6%; in test [3], 34.4%; in test [4], 39.9%; in test [5], 26.8%; in test [6], 23.4%.

With `Cc1ccc(OCC2OC(n3cnc4c(Cl)nc(N)nc43)CC2Oc2ccc(C)cc2)cc1` (stereo unspecified), the growth inhibition was 2.3% in test [1]; -11% in test [2]; 13.4% in test [3]; 14.6% in test [4]; 2.4% in test [5]; -13.2% in test [6].

In the case of `Nc1c(Cl)ncnc1NCCc1ccccc1`, the growth inhibition is -3.35% in test [1]; -16.1% in test [2]; -15.4% in test [3]; -45.1% in test [4]; -11.8% in test [5]; -11.8% in test [6].

On to `N#CC(C#N)=CNC(N)=S`, for which the growth inhibition in test [1] is -4.7%; in test [2], -8.75%; in test [3] it was -20.7%; in test [4], 13.7%; in test [5] it was -14.8%; in test [6], 10.1%.

For the compound `O=C1CCC2(CC1)SCCCS2`, the growth inhibition in test [1] is -0.6%; in test [2], -21.5%; in test [3], -16.1%; in test [4], 20.9%; in test [5], -7.3%; in test [6] it was -17.1%.

`CCCCCCCCCC(=O)N/N=C/c1c[nH]c2ccccc12`: the growth inhibition in test [1] was 0.95%; in test [2], 28.4%; in test [3] it was 20.7%; in test [4] it was -8.75%; in test [5] it was 29.1%; in test [6] it was 21.9%.

As for `O=C(Nc1ncnc2nc(-c3ccccc3)[nH]c12)c1ccccc1`, the growth inhibition was -30.1% in test [1]; -16.9% in test [2]; -5% in test [3]; -56.3% in test [4]; -6.65% in test [5]; 5.95% in test [6].

On to `CC1(C)N=C(N)NC(Nc2ccc(Cl)cc2)=N1`, for which the growth inhibition is 9.6% in test [1]; 9.05% in test [2]; 10.8% in test [3]; -20.8% in test [4]; 14.6% in test [5]; 33.6% in test [6].

Regarding `CCCCOC(=O)c1ccc(NC(=O)CCC(C)Cl)cc1` (stereo unspecified), the growth inhibition in test [1] was -15.7%; in test [2], 13.2%; in test [3] it was -2.1%; in test [4], -22.2%; in test [5], 16.8%; in test [6], 6.6%.

Regarding `CCOc1ccccc1/C=C1\NC(=O)NC1=O`, the growth inhibition was -38.6% in test [1]; -35% in test [2]; -35% in test [3]; -14.9% in test [4]; 2.6% in test [5]; -6.7% in test [6].

In the case of `Nc1ccc(I)cn1`, the growth inhibition in test [1] is -3.35%; in test [2], 5.7%; in test [3] it was -3.65%; in test [4] it was -11.7%; in test [5], 14.6%; in test [6] it was -3.95%.

In the case of `O=Ic1ccccc1`, the growth inhibition was 16.6% in test [1]; 0.2% in test [2]; 1.5% in test [3]; 10.9% in test [4]; -0.3% in test [5]; -8.8% in test [6].

For `CC(=O)NNc1nc(C)c(C(/C=C/c2ccc(Cl)cc2)=N/NC(=S)NN)s1`, the growth inhibition in test [1] was 34.1%; in test [2], 20.4%; in test [3] it was 45%; in test [4] it was 15.8%; in test [5] it was 11.8%; in test [6] it was 9.75%.

For `CC(C)C1OC(c2ccccc2)OCC1(C)C` (stereo unspecified), the growth inhibition in test [1] was -14.8%; in test [2], -18.2%; in test [3] it was -4.15%; in test [4] it was -39.2%; in test [5] it was -4.15%; in test [6] it was 6.35%.

As to `O=C(O)CCNC(=O)c1ccccc1O`, the growth inhibition in test [1] was -41.5%; in test [2], -8.5%; in test [3], -17.1%; in test [4], -53.8%; in test [5] it was -18.1%; in test [6] it was -56.8%.

For the compound `O=C1CCCCCCCCC1=O`, the growth inhibition in test [1] was 3.5%; in test [2] it was -6.4%; in test [3], -11.3%; in test [4], -4.05%; in test [5], -12.8%; in test [6] it was -11.2%.

For `O=c1oc(Cl)cc2oc(=O)n(-c3ccccc3)c(=O)c12`, the growth inhibition in test [1] was 10.8%; in test [2], 7%; in test [3], 18.8%; in test [4], -3.15%; in test [5], -9.25%; in test [6], 9.45%.

With `O=c1ccn(C2OC(CO)C(O)C2Cl)c(=O)[nH]1` (stereo unspecified), the growth inhibition is -6.7% in test [1]; -42.1% in test [2]; -11.4% in test [3]; 10.2% in test [4]; 4.9% in test [5]; -14.4% in test [6].

With `C[N+](C)(C)/C=C/c1ccccc1`, the growth inhibition is 30.8% in test [1]; -8.2% in test [2]; 21% in test [3]; -11.3% in test [4]; 0.2% in test [5]; 38.9% in test [6].

On to `CC(C)C1CCC(C)(C(=O)Oc2ccccc2-c2ccccc2)C1` (stereo unspecified), for which the growth inhibition is 13.1% in test [1]; 23.4% in test [2]; 9.75% in test [3]; -11.6% in test [4]; 22.2% in test [5]; 13.6% in test [6].

On to `N=C1N(S(=O)(=O)c2ccccc2)[C@@H](Cc2ccccc2)[C@H](c2ccccc2)C1(c1ccccc1)c1ccccc1`, for which the growth inhibition was -25.1% in test [1]; -7.3% in test [2]; 6.05% in test [3]; -29.6% in test [4]; -3.5% in test [5]; 18.2% in test [6].

In the case of `Cc1ccc2c(c1)CCCN2`, the growth inhibition in test [1] was 7.2%; in test [2] it was 11.2%; in test [3] it was 4.65%; in test [4], 21.6%; in test [5], 9.8%; in test [6] it was 7.55%.

For `COc1cc2c(c3c1/c(=N\N=c1/c4ccccc4n(C)c4c5c(cc(OC)c14)OC(C)(C)C=C5)c1ccccc1n3C)C=CC(C)(C)O2`, the growth inhibition is 70% (active) in test [1]; 13.6% in test [2]; 64.5% in test [3]; 48% in test [4]; 36.9% in test [5]; 27.4% in test [6].

Regarding `CC(=O)Oc1ccc2c(OC(C)=O)c(C)cc(OC(C)=O)c2c1`, the growth inhibition was 26.3% in test [1]; 5.6% in test [2]; 20.9% in test [3]; 3.8% in test [4]; 19.1% in test [5]; 24.4% in test [6].

For `CC(=O)Nc1ccc(/C=N/NC(N)=S)cc1`, the growth inhibition in test [1] was 7.4%; in test [2], -7.35%; in test [3], 17%; in test [4], 12.4%; in test [5], 3.05%; in test [6], 13%.

As for `CC(=O)OC1C(=O)C2C(CC=C3CC(O)CC(O)C32C)C2CCC(C(C)C3CC(C)C(C)(C)O3)C12C` (stereo unspecified), the growth inhibition in test [1] is -31.3%; in test [2], -5.15%; in test [3], -29.8%; in test [4], -10.4%; in test [5] it was -10.8%; in test [6] it was -25.6%.

On to `COC(=O)c1sc(C(=O)OC)c2c1CSC2`, for which the growth inhibition in test [1] is -6%; in test [2], 5.35%; in test [3] it was -18.4%; in test [4] it was 2.55%; in test [5], -8%; in test [6], 13.2%.

Turning to `SC1CCCN(Cc2ccccc2)C1` (stereo unspecified), the growth inhibition was 24.9% in test [1]; 4.9% in test [2]; 2.15% in test [3]; 33.8% in test [4]; 8.9% in test [5]; 17.6% in test [6].

Regarding `Cc1ccc(SCC(OCn2cnc3c(Cl)nc(N)nc32)[C@H](C)F)cc1` (stereo partly specified), the growth inhibition in test [1] was 32.2%; in test [2] it was 23.4%; in test [3], 56.5%; in test [4], 24.9%; in test [5], 66%; in test [6] it was -50.9%.

As for `C1CCC2(CC1)SCCS2`, the growth inhibition is 2% in test [1]; -18.4% in test [2]; -1.9% in test [3]; -48.9% in test [4]; -9.4% in test [5]; -10.4% in test [6].

Take `CCOC(=O)c1oc2ccc(OC)c3c2c1CCC3`: the growth inhibition in test [1] is 2.8%; in test [2], -1%; in test [3], 6.3%; in test [4], 15.4%; in test [5], 11.6%; in test [6] it was 19.6%.
